# Bioassay records as filed in PubChem.
# ADAM17 inh: inhibitors of human ADAM17; P78536; recombinant ADAM17, EDANS/DABCYL FRET peptide cleavage; inhibition, % at 6.95 µM; 370,000 tested, 0.83% active; AID 720648;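 active means inhibition above the mean of compounds lying between control limits plus 3 SD, set per campaign, cut at about 8.5% in these data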;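 further: 0% = DMSO-only wells as the low control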
# proKLK7 act: activators of human kallikrein-7 zymogen; P49862; purified proKLK7, EDANS-DABCYL substrate fluorescence; 100% is mature enzyme control, 0% vehicle; activation, % at 7 µM; 370,000 tested, 0.9% active;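 active means activation above the mean of all tested compounds plus 3 SD, computed per campaign excluding outliers beyond control limits, cut at about 13% in these data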
# Target sequence (P49862 whole entry, looked up): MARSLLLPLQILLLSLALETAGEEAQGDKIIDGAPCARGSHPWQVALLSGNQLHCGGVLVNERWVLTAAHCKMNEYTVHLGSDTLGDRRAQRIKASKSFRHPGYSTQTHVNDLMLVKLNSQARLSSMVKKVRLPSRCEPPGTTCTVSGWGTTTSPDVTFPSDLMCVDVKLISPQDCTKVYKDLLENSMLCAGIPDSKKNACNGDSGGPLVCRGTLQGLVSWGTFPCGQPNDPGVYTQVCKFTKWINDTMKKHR
# ADAM10 inh: inhibitors of human ADAM10 | O14672 | 370,000 tested, 0.62% active | recombinant ADAM10, EDANS/DABCYL FRET peptide cleavage, 3 h | inhibition, % at 7 µM | AID 720582;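 active means inhibition above a per-campaign cutoff equal to the mean of compounds falling between control-based bounds plus 3 SD, cut at about 20% in these data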;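 further: 0% = DMSO wells while the 100% control is not disclosed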
# GRIN3A LBD mod: NR3A (human) ligand-binding domain modulation; Tm shift relative to glycine control, % at 25 µM; NR3A LBD differential scanning fluorimetry, Tm shift; 0% = protein alone, 100% = glycine-bound protein; 340,000 tested, 2.5% active;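 active means melting temperature shift of at least 10% of the positive control shift, at one fixed dose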
# rCAG binder: molecules binding r(CAG) RNA repeats; r(CAG) RNA repeat, TO-PRO-1 dye displacement fluorescence; inhibition, % at 3 µM; 370,000 tested, 1.3% active; AID 651821;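 active means inhibition above the plate cutoff, the mean of all test compounds on that plate plus 3 SD, cut at about 35% in these data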;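 further: 0% = DMSO alone and 100% = 100 µM mitoxantrone as full dye displacement; higher means more dye released from RNA so lower well fluorescence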
# AHR activator: activates the human aryl hydrocarbon receptor | AHR-responsive luciferase reporter cells, luminescence | 320,000 tested, 2.5% active | AID 2796 | P35869 | activation, % at 5 µM; in the data active means activation above about 47%;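 further: 0% = vehicle wells and 100% = reference agonist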
# proKLK7 act conf: confirmation of human kallikrein-7 zymogen activators; activation, % at 7 µM; 3,200 tested, 68% active; purified proKLK7, EDANS-DABCYL substrate fluorescence; scaled: vehicle 0, mature enzyme 100; shares compounds with proKLK7 act; AID 686949;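 active means activation, as change over the incubation, above the mean of all tested compounds plus 3 SD, cut at about 13% in these data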
# EDANS interfere: fluorescence interference counter-screen for KLK7 activators; EDANS-DABCYL substrate fluorescence interference, no enzyme, 4 h; solvent 0%, active enzyme control 100%; activation, % at 7 µM; shares compounds with proKLK7 act; 3,200 tested, 80% active;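 active means activation above the all-compound mean plus 3 SD, ignoring values outside control-based bounds, cut at about 4.8% in these data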;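 further: value is the 4 h activation minus the activation read at time zero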
# K7 EDANS ctr: EDANS fluorescence interference in dose response, no enzyme. 250 tested, 20% active. EC50, µM. AID 720493. EDANS-DABCYL peptide fluorescence interference. shares compounds with proKLK7 act;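 active means compounds that raise the fluorescence signal in this interference counterscreen, with EC50 at or below 10 µM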;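 further: intact quenched peptide substrate alone read at 355 nm excitation and 520 nm emission; signal is fluorescence gain from T0 to T4 after four hours at room temperature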
# * = called active by the depositor; i = inactive; . = no result shown; ! = not active in a repeat. The list is not random: actives were taken first. Their share in the collection is about 7%.
SMILES,ADAM17 inh,proKLK7 act,ADAM10 inh,GRIN3A LBD mod,rCAG binder,AHR activator,proKLK7 act conf,EDANS interfere,others
O=C(Oc1ccc2c3c(c(=O)oc2c1)CCC3)c1ccco1,i,578*,i,0,-1,-2,774*,820*,
CCOC(=O)[C@]12CCCC=C1N(Cc1ccc(OC)cc1)C(=O)[C@@H]2CC(=O)NCCCCc1ccccc1,4,0,10,.,4,.,.,.,
C#CCCN([C@H](C(=O)OC)C(C)C)S(=O)(=O)c1ccccc1Br,-3,0,-5,.,-1,.,.,.,
O=C(Nc1ccc2nsnc2c1)NC1CCCCC1,-166,21*,i,-3,1,5,28*,29*,
O=C(Nc1ccc2ccccc2c1)c1ccc(Cl)cc1,-1,1,-2,-4,2,-3,.,.,
CCOC(=O)NN1C(=O)c2ccccc2NC1c1ccc(OC)cc1 (stereo not given),i,36*,i,-6,-3,-1,20*,23*,
CC1(C)Cc2c(sc(NC(=O)c3ccc(S(=O)(=O)N4CCCC4)cc3)c2C#N)C(C)(C)N1,-4,38*,4,4,2,-6,141*,154*,
N#CC1=C(N)Oc2cc(N)ccc2C1c1ccccc1Cl (stereo not given),-77,20*,-233,-1,6,.,4,5.8*,
Nc1[nH]c2cc(C(F)(F)F)ccc2c1C(=O)N1CCN(CCc2ccccc2)CC1,-10,0,-13,.,3,.,.,.,
COC(=O)[C@]12C[C@H](CC(=O)N3CCN(C(=O)C4CC4)CC3)C(=O)N(Cc3ccc4c(c3)OCO4)C1=C[C@H](C(C)C)O[C@@H]2C1CC1,-1,1,4,.,0,.,.,.,
COc1c2c(cc3ccc(=O)oc13)CCO2,-139,20*,-334,1,-1,0,28*,29*,
CCCCn1c(N)c(N(C(=O)CSc2nnc(C)n2-c2ccccc2)C2CCCC2)c(=O)[nH]c1=O,-5,0,-4,0,0,1,.,.,
Cc1onc(-c2ccccc2)c1C(=O)NNC(=O)c1ccccc1,-2,1,-16,2,2,12,.,.,
COc1cccc(CN2CC(C(=O)NCCc3cn4cccnc4n3)CCC2=O)c1 (stereo not given),-218,19*,i,.,2,.,19*,14*,K7 EDANS ctr=9.7*
CC(C)CN(CC(C)C)C(=O)c1cc2c(=O)n3ccccc3nc2s1,-325,22*,i,-4,-3,4,-78,-69,
CC(C)OC(=O)c1c(N)n(CCCN2CCOCC2)c2nc3ccccc3nc12,i,28*,i,1,-8,3,9,7.4*,
Cc1cc(=O)oc2cc(NC(=S)NCc3ccccn3)ccc12,i,58*,i,0,5,21,38*,46*,
O=C(NCCc1ccccc1)c1coc(=O)c(Br)c1,-195,14*,-431,1,-4,.,32*,26*,K7 EDANS ctr=i
Cc1ccc(-c2cc(C(=O)O)c3cc(Br)ccc3n2)s1,-208,14*,i,-17,24,.,22*,26*,
CCOc1ccc(C(=O)Nc2ccc3nc(N4CCN(CC)CC4)cc(C)c3c2)cc1,-3,38*,2,-9,-6,2,217*,192*,
CCN(CC)C(=O)COc1ccc2c3c(c(=O)oc2c1C)CCCC3,-93,2,-255,0,-3,-4,.,.,
CCc1cc2c(=O)c(-c3nc4ccccc4n3C)coc2c(CN2CCCCC2)c1O,-68,13*,-174,0,-1,.,7,8.8*,
CC(C)c1ccc(NC(=O)C(c2ccc3c(c2)OCO3)N2CCC3(CC2)OCCO3)cc1 (stereo not given),7,0,19,-1,1,10,.,.,
Cc1ccc(-n2[nH]c(C)c(C=Nc3ccc4[nH]c(=O)[nH]c4c3)c2=O)cc1C,-22,179*,-122,16*,-7,44,186*,169*,
COC(=O)C(C[N+](=O)[O-])C1=C(O)CC(C)(C)CC1=O (stereo not given),-7,1,-17,.,1,.,.,.,
SMILES,ADAM17 inh,proKLK7 act,ADAM10 inh,GRIN3A LBD mod,rCAG binder,AHR activator,proKLK7 act conf,EDANS interfere,others
CC1(C)CC(=O)C2=C(C1)c1c(ccc3ccccc13)NC2c1ccc(OCC(=O)O)cc1 (stereo not given),i,36*,i,0,24,9,23*,18*,K7 EDANS ctr=>23
COC(=O)[C@]12C[C@H](CC(=O)N3CCC(c4ccccc4)CC3)C(=O)N(CCC3=CCCCC3)C1=C[C@H](C1CCCC1)O[C@@H]2C,-1,0,4,.,6,.,.,.,
C[C@H]1CN(S(=O)(=O)C(C)(C)C)[C@@H](CCO)/C1=C\c1ccccc1,0,0,-12,.,2,.,.,.,
COCCN(CCOC)Cc1c(O)ccc2c3c(c(=O)oc12)CCC3,i,61*,i,2,1,1,70*,74*,
CC1=Nc2ccc(C)cc2/C1=C/c1c(N)n2oc(C)cc2nc1=O,-19,48*!,-28,-5,9,6,25*,35*,
C=CCc1cccc(/C=N/NC(=O)CCC(=O)Nc2ccc(F)cc2)c1O,9,-6,-2,-7,2,13,.,.,
COc1cc(NC(=O)c2cccs2)c(OC)cc1NC(=O)Nc1ccc(F)cc1,-6,99*,12,25*,8,.,71*,117*,
O=C(N/N=C/c1ccc([N+](=O)[O-])o1)c1ccc2c(c1)OCO2,2,0,1,-1,4,.,.,.,
CCCCCCCCNS(=O)(=O)/C=C/c1ccc(OC)cc1CNC(=O)OC(C)(C)C,4,1,7,.,-1,.,.,.,
CC(=O)N(Cc1ccccc1)c1nccs1,0,1,0,.,2,.,.,.,
O=C(CSc1nc2ccccc2c(=O)[nH]1)Nc1ccccc1C(F)(F)F,-3,0,1,2,22,4,.,.,
